Inconclusive results are not listed. Calls of active or inactive are those of the source. Rule for the calls: active = hit-call score of the fitted dose curve at least 0.9, where 1 is the maximum; inconclusive = response in the unintended direction; inactive = score below 0.9.

Experimental findings from PubChem BioAssay (EPA / NIEHS) are described below.

The first experiment can be described thus: VALA_MIGHUV1_ScratchOnly_WoundArea: VALA Sciences human Umbilical Vein Endothelial Cell Migration (MIGHUV) Assay, Area of Scratch Wound Inhibited Recovery (AID 2284336). The procedure:
VALA_MIGHUV1_ScratchOnly is a cell-based, multiplexed assay that uses umbilical vein-derived endothelial cells (HUVEC). Measurements were taken 24 hours after chemical dosing in a 96-well plate.VALA_MIGHUV1_ScratchOnly_WoundArea is the one of two assay components measured from the VALA_MIGHUV1_ScratchOnly assay. It is designed to make measurements of endothelial migration, a form of morphology reporter, as detected with fluorescence intensity signals by HCS Fluorescent Imaging technology. Data from the assay component VALA_MIGHUV1_ScratchOnly_WoundArea was analyzed at the endpoint, VALA_MIGHUV1_ScratchOnly_WoundArea, in the positive analysis fitting direction relative to DMSO as the negative control and baseline of activity. Using a type of morphology reporter, gain-of-signal activity can be used to understand developmental effects. To generalize the intended target to other relatable targets, this assay endpoint is annotated to the neurodevelopment intended target family, where the subfamily is migration.
Cells were seeded on 384-well microplates (day-0) at a density of 9000 cells per well for detection of wound area recovery or 4000 cells per well for detection of beta-catenin (CTNB) immunoreactivity and incubated in Endothelial Cell Growth Medium (CAI, San Diego; catalog 211-500). After 24 hours of culture, the HUVEC plates were scratched using a custom scratch head with the Bravo liquid handling system. This created a 'wound' area without cells in each well. Test chemical was added within 30 min, each tested in 3-replicates across a 6-point concentration response (0.1 % DMSO vehicle control). 'ScratchOnly' Plates were incubated for a 24 h 'wound recovery' period and then fixed with 4% paraformaldehyde. Hoechst dye was used to visualize cell nuclei in the wound area, and CTNB immunofluorescence for visualizing CTNB-positive nuclei (beta-Catenin (L54E2) Mouse mAb (IF Preferred) 2677; Cell Signaling Technology, Danvers, MA). Each HUVEC plate included neutral vehicle control (0.1 % DMSO) treated wells and Cytochalasin D (actin cytoskeletal disrupter) or BIO-acetoxime (synthetic GSK3 inhibitor) as positive reference controls for endothelial migration and nuclear translocation of CTNB, respectively.
With `N[C@@H](Cc1cc(I)c(Oc2ccc(O)c(I)c2)c(I)c1)C(=O)O`, the result was inactive.
Still for that read-out and setting: in the case of `CC(C)(c1ccc(O)cc1)c1ccc(O)cc1` it was “inactive”; in that of `S=C(S)NCCNC(=S)S.[Mn+2].[S-]C([S-])=NCCN=C([S-])[S-].[Zn+2]`, “inactive”.
Still for that read-out and setting: next, `CC(C)CCCCCCc1ccc(O)cc1`: “inactive”.

Another experiment in a line: VALA_TUBIPS_Agonist_CellCount: Viability Assessment in the VALA Sciences human iPS-derived Endothelial Tubule Formation (TUBIPS) Agonism Assay (AID 2284338).
As to `N[C@@H](Cc1cc(I)c(Oc2ccc(O)c(I)c2)c(I)c1)C(=O)O`, the result was inactive.
For `CC(C)(c1ccc(O)cc1)c1ccc(O)cc1`, the call was inactive.
The same measure, in the same setting: in the case of `S=C(S)NCCNC(=S)S.[Mn+2].[S-]C([S-])=NCCN=C([S-])[S-].[Zn+2]` it was “inactive”; in that of `CC(C)CCCCCCc1ccc(O)cc1`, “inactive”.

A further experiment can be described thus: CCTE_Mundy_HCI_iCellGluta_NOG_NeuronCount: CCTE's Neurite Outgrowth Assay in iCellGluta cells for Neuron Count, Mundy Lab (AID 2284340).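 Note: cells fixed about 48 h after compound addition.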 Put shortly:
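Neuron count read by automated high-content imaging of Hoechst 33342 and betaIII-tubulin/Alexa Fluor-488 labelling in human iPSC glutamatergic neurons. Activity fitted relative to DMSO.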
For the compound `C#CCOC(=O)[C@@H](C)Oc1ccc(Oc2ncc(Cl)cc2F)cc1`, the outcome was inactive.
In the case of `CCN(CC)C(=O)c1cccc(C)c1`, the call was inactive.
Usually AC50 stands for the concentration at which the activity in the assay is half-maximal. `Cc1nn(C)c(Oc2ccccc2)c1C=NOCc1ccc(C(=O)OC(C)(C)C)cc1`: the AC50 is 6.47 µM (active).
Consider `S=C(S)NCCNC(=S)S.[Mn+2].[S-]C([S-])=NCCN=C([S-])[S-].[Zn+2]`, for which the result was inactive.
As to `CCCN(CCC)C(=O)SCC`, the call was inactive.
